Source: PubChem BioAssay (NCATS)
Inconclusive results are not listed. Where a call stands in place of a potency, no number is given. Calls of active or inactive are those of the source. Calls follow the shape of the dose curve; as a rule, active = well fitted inhibition curve with a large enough effect; inconclusive = small, poorly fitted or top-dose-only effect; inactive = flat fitted curve, though single readings scatter.

The compounds below were run on N140 (assay: qHTS profiling for inhibitors of Plasmodium falciparum proliferation (AID 504749; also: nearly all actives have a fitted effect of over 60% in size)). Conditions: P. falciparum in erythrocytes, SYBR Green DNA, 72 h; series mostly up to 28.7 µM.
How it was run: (§1)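 P. falciparum-infected erythrocytes (0.3% parasitemia, 2.5% hematocrit final) were exposed to compounds for 72 h at 37 C in 5% CO2, then lysed with SYBR Green buffer overnight at room temperature; parasite DNA fluorescence was normalized to artemisinin and DMSO controls.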
Potency is read from the fitted curve at half-maximal effect.

With `COc1ccc2[nH]cc(CCNC(C)=O)c2c1` as the compound, how does the Potency read?
Its Potency is “inactive”.

How did the Potency turn out when `Clc1ccc2nsnc2c1NC1=NCCN1` was run?
Its Potency is “inactive”.

How did the Potency turn out when `NC(=O)OCC(COC(N)=O)c1ccccc1` was run?
Its Potency is “inactive”.

For `Cc1cnc(C(=O)NCCc2ccc(S(=O)(=O)NC(=O)NC3CCCCC3)cc2)cn1`, which Potency is on record?
The Potency was “inactive”.

For `CC(C)(Oc1ccc(C2CC2(Cl)Cl)cc1)C(=O)O` (configuration not stated), which Potency is on record?
Its Potency is “inactive”.

`CN(C)c1nc(N(C)C)nc(N(C)C)n1` was tested. Which Potency did it give?
The Potency was “inactive”.

`CC(=O)OCC(CCn1cnc2cnc(N)nc21)COC(C)=O` was tested. Which Potency did it give?
Its Potency is “inactive”.

For `N[C@@H](Cc1c[nH]c2ccc(O)cc12)C(=O)O`, which Potency is on record?
The Potency was “inactive”.

Which Potency does the source give for `O=c1c(O)c(-c2ccc(O)c(O)c2)oc2cc(O)cc(O)c12` here?
The Potency was “inactive”.

Which Potency does the source give for `CC[N+](CC)(CC)CCOc1cccc(OCC[N+](CC)(CC)CC)c1OCC[N+](CC)(CC)CC` here?
The Potency was “inactive”.

How did the Potency turn out when `NCCCCCC(=O)O` was run?
The Potency was “inactive”.

For `O=C1N(c2ccccc2)c2ccccc2C1(Cc1ccncc1)Cc1ccncc1`, which Potency is on record?
The Potency was “inactive”.

For `Cc1cc(C(C)(C)C)c(O)c(C)c1CC1=NCCN1`, which Potency is on record?
Its Potency is “inactive”.

`Nc1nc2c(ncn2COC(CO)CO)c(=O)[nH]1` was tested. Which Potency did it give?
Its Potency is “inactive”.

`CN(C)C(=N)N=C(N)N` was tested. Which Potency did it give?
Its Potency is “inactive”.

How did the Potency turn out when `NC(=O)NO` was run?
Its Potency is “inactive”.

`NC12CC3CC(CC(C3)C1)C2` was tested. Which Potency did it give?
Its Potency is “inactive”.

For `CC(C)(C)C(=O)Oc1ccc(S(=O)(=O)Nc2ccccc2C(=O)NCC(=O)O)cc1`, which Potency is on record?
Its Potency is “inactive”.

For `NCCS(=O)(=O)O`, which Potency is on record?
The Potency was “inactive”.

For `CCCNCC(O)COc1ccccc1C(=O)CCc1ccccc1` (configuration not stated), which Potency is on record?
Its Potency is 355 nM (active).

How did the Potency turn out when `O=C(c1ccc(F)cc1)C1CCN(CCn2c(=O)[nH]c3ccccc3c2=O)CC1` was run?
Its Potency is “inactive”.

With `Cn1cnc2c1c(=O)[nH]c(=O)n2C` as the compound, how does the Potency read?
The Potency was “inactive”.

How did the Potency turn out when `C[C@](N)(Cc1ccc(O)c(O)c1)C(=O)O` was run?
The Potency was “inactive”.

With `NCCc1cnc[nH]1` as the compound, how does the Potency read?
Its Potency is “inactive”.

These compounds were tested on P93_24 in the same assay as above. Conditions: P. falciparum in erythrocytes, SYBR Green DNA, 72 h; series mostly up to 28.7 µM.
How it was run: as §1

How did the Potency turn out when `COc1ccc2[nH]cc(CCNC(C)=O)c2c1` was run?
The Potency was “inactive”.

How did the Potency turn out when `Clc1ccc2nsnc2c1NC1=NCCN1` was run?
The Potency was “inactive”.

How did the Potency turn out when `NC(=O)OCC(COC(N)=O)c1ccccc1` was run?
The Potency was “inactive”.

`Cc1cnc(C(=O)NCCc2ccc(S(=O)(=O)NC(=O)NC3CCCCC3)cc2)cn1` was tested. Which Potency did it give?
The Potency was “inactive”.

How did the Potency turn out when `CC(C)(Oc1ccc(C2CC2(Cl)Cl)cc1)C(=O)O` (configuration not stated) was run?
The Potency was “inactive”.

How did the Potency turn out when `CN(C)c1nc(N(C)C)nc(N(C)C)n1` was run?
Its Potency is “inactive”.

Which Potency does the source give for `CC(=O)OCC(CCn1cnc2cnc(N)nc21)COC(C)=O` here?
The Potency was “inactive”.

How did the Potency turn out when `N[C@@H](Cc1c[nH]c2ccc(O)cc12)C(=O)O` was run?
The Potency was “inactive”.

For `CC[N+](CC)(CC)CCOc1cccc(OCC[N+](CC)(CC)CC)c1OCC[N+](CC)(CC)CC`, which Potency is on record?
Its Potency is “inactive”.

For `NCCCCCC(=O)O`, which Potency is on record?
The Potency was “inactive”.

With `O=C1N(c2ccccc2)c2ccccc2C1(Cc1ccncc1)Cc1ccncc1` as the compound, how does the Potency read?
Its Potency is “inactive”.

How did the Potency turn out when `Cc1cc(C(C)(C)C)c(O)c(C)c1CC1=NCCN1` was run?
The Potency was “inactive”.

Which Potency does the source give for `Nc1nc2c(ncn2COC(CO)CO)c(=O)[nH]1` here?
The Potency was “inactive”.

For `CN(C)C(=N)N=C(N)N`, which Potency is on record?
The Potency was “inactive”.

Which Potency does the source give for `NC(=O)NO` here?
Its Potency is “inactive”.

With `NC12CC3CC(CC(C3)C1)C2` as the compound, how does the Potency read?
The Potency was “inactive”.

With `CC(C)(C)C(=O)Oc1ccc(S(=O)(=O)Nc2ccccc2C(=O)NCC(=O)O)cc1` as the compound, how does the Potency read?
The Potency was “inactive”.

How did the Potency turn out when `NCCS(=O)(=O)O` was run?
The Potency was “inactive”.

How did the Potency turn out when `CCCNCC(O)COc1ccccc1C(=O)CCc1ccccc1` (configuration not stated) was run?
The Potency was 501 nM (active).

`O=C(c1ccc(F)cc1)C1CCN(CCn2c(=O)[nH]c3ccccc3c2=O)CC1` was tested. Which Potency did it give?
The Potency was “inactive”.

How did the Potency turn out when `Cn1cnc2c1c(=O)[nH]c(=O)n2C` was run?
The Potency was “inactive”.

For `C[C@](N)(Cc1ccc(O)c(O)c1)C(=O)O`, which Potency is on record?
The Potency was “inactive”.

How did the Potency turn out when `NCCc1cnc[nH]1` was run?
Its Potency is “inactive”.
